Consider 39 molecules from PubChem BioAssay (Tox21).

Values joined by “and” are separate entries in the source; they are usually repeats but may differ in a detail not shown here. Identical values can stand only once. Inconclusive results are not listed. Entries that show only a call come without a potency. Some structures have more than one record in an assay (separate samples or runs), and their calls can disagree. Active and inactive are the calls of the source. Calls follow the shape of the dose curve; as a rule, active = well fitted activation curve with a large enough effect in the repeat runs; inconclusive = weak or mixed curves; inactive = flat fitted curve, though single readings scatter.
Potency is read from the fitted curve at half-maximal effect.

A short description of the first assay: A CellTox Green Cytotoxicity Assay to monitor cytotoxicity in HepG2 cells - 0 hour (AID 1224882). Also: nearly all actives have a fitted effect of over 35% in size. To be noted: CellTox Green fluorescence; series mostly up to 76.8 µM; cytotoxicity: at the top concentration. Summed up:
(§1)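 Fluorescent DNA-binding dye, 600 HepG2 cells/well, 5 h preincubation then compound in DMSO; same plates read at 0–40 h, 37 C.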
In the case of `CN1C(C(=O)Nc2ccccn2)=C(O)c2ccccc2S1(=O)=O`, the Potency result is “inactive”.

As to `CC(=O)c1ccccn1`, the Potency entry is “inactive”.

Consider `O=C(/C=C/c1ccccc1)OCc1ccccc1`, for which the Potency result is “inactive”.

Regarding `O=C=Nc1ccc(Cc2ccc(N=C=O)cc2)cc1`, the Potency entry was “inactive”.

As to `O=Cc1ccccc1O`, the Potency result was “inactive”.

For `OC(CCl)CCl`, the Potency result is “inactive”.

Take `Cc1c(OCC(F)(F)F)ccnc1CS(=O)c1nc2ccccc2[nH]1` (stereo not drawn): the Potency result was “inactive”.

For the molecule `CCC(C)(O)CCCC(C)C` (stereo not drawn), the Potency result is “inactive”.

Consider `O=C(OCc1ccccc1)c1ccccc1O`, for which the Potency result was “inactive”.

`COc1ccc(C(=O)CC(=O)c2ccc(C(C)(C)C)cc2)cc1`: the Potency entry was “inactive and 75.6 nM (active)”.

Take `COC(=O)CCC(=O)OC`: the Potency entry is “inactive”.

Turning to `CCCCOCCOCCO`, the Potency result was “inactive”.

As to `C=CC(C)(CCC=C(C)C)OC(C)=O` (stereo not drawn), the Potency result is “inactive”.

Regarding `Cc1ccc(C)c(O)c1C`, the Potency result was “inactive”.

Regarding `Nc1ccc(Cl)cc1Cl`, the Potency entry was “inactive”.

Regarding `CC(C)Oc1ccc2c(=O)c(-c3ccccc3)coc2c1`, the Potency result is “inactive”.

Regarding `O=C(c1ccccc1)c1ccccc1O`, the Potency result is “inactive”.

For the molecule `c1ccc2sc(SSN3CCOCC3)nc2c1`, the Potency result is “inactive”.

In the case of `O=C(c1ccc(OCCN2CCCCC2)cc1)c1c(-c2ccc(O)cc2)sc2cc(O)ccc12`, the Potency entry is “inactive”.

For the molecule `O=[N+]([O-])c1ccc2c(c1)Cc1ccccc1-2`, the Potency entry is “inactive”.

As for `CCCc1c(OCCCCc2nn[nH]n2)ccc(C(C)=O)c1O`, the Potency result is “inactive”.

In the case of `Brc1cc(Oc2cc(Br)c(Br)c(Br)c2Br)c(Br)c(Br)c1Br`, the Potency entry was “inactive”.

Turning to `c1ccc2cc(Nc3ccc(Nc4ccc5ccccc5c4)cc3)ccc2c1`, the Potency entry was “inactive”.

Turning to `CCOCCOCCO`, the Potency result was “inactive”.

As for `CCCCOCCOCCOCCO`, the Potency result was “inactive”.

For the molecule `Nc1ncn([C@@H]2O[C@H](CO)[C@@H](O)[C@H]2O)c(=O)n1`, the Potency result is “inactive”.

As to `c1ccc2c(c1)c1cccc3ccc4cccc2c4c31`, the Potency result was “inactive”.

On to `Nc1ncnc2nc[nH]c12`, for which the Potency result was “inactive”.

Take `CN(C)CCN(Cc1cccs1)c1ccccn1`: the Potency result is “inactive”.

With `Nc1ccc(S(=O)(=O)Nc2cnc3ccccc3n2)cc1`, the Potency result is “inactive”.

Take `CC1=CC2C3CC(C=C3C)C2C1` (stereo not drawn): the Potency result is “inactive and 27.5 µM (active)”.

Regarding `CC(C)(C)NC(=O)[C@H]1CC[C@H]2[C@@H]3CC[C@H]4NC(=O)C=C[C@]4(C)[C@H]3CC[C@]12C`, the Potency result was “inactive”.

In the case of `C[C@]12CC[C@H]3[C@@H](CCC4=CC(=O)CC[C@@]43C)[C@@H]1CC[C@@H]2C(=O)CO`, the Potency result was “inactive”.

With `CCCCC(CC)COP(=O)(OCC(CC)CCCC)OCC(CC)CCCC` (stereo not drawn), the Potency entry was “inactive”.

Take `Nc1ccc(Nc2ccccc2)cc1`: the Potency entry was “inactive”.

For `CC(C)=CCC/C(C)=C\CO`, the Potency entry is “inactive”.

As for `CCCCCCCCCC(=O)OC`, the Potency result was “inactive”.

As for `S=C(NC1CCCCC1)NC1CCCCC1`, the Potency result is “inactive”.

In the case of `Clc1nc(Cl)c(Cl)c(Cl)c1Cl`, the Potency entry is “inactive”.

The nature of another assay: A CellTox Green Cytotoxicity Assay to monitor cytotoxicity in HepG2 cells - 32 hour (AID 1224883). Also: nearly all actives have a fitted effect of over 50% in size. As to conditions: CellTox Green fluorescence; series mostly up to 76.8 µM; cytotoxicity increase: at the top concentration. Summed up:
as §1
Take `CN1C(C(=O)Nc2ccccn2)=C(O)c2ccccc2S1(=O)=O`: the Potency result is “inactive”.

As to `CC(=O)c1ccccn1`, the Potency entry is “inactive”.

As to `O=C(/C=C/c1ccccc1)OCc1ccccc1`, the Potency result was “inactive”.

In the case of `O=C=Nc1ccc(Cc2ccc(N=C=O)cc2)cc1`, the Potency result is “inactive”.

On to `O=Cc1ccccc1O`, for which the Potency entry was “inactive”.

Turning to `OC(CCl)CCl`, the Potency result is “inactive”.

Regarding `Cc1c(OCC(F)(F)F)ccnc1CS(=O)c1nc2ccccc2[nH]1` (stereo not drawn), the Potency entry was “inactive”.

For the molecule `CCC(C)(O)CCCC(C)C` (stereo not drawn), the Potency result was “inactive”.

Turning to `O=C(OCc1ccccc1)c1ccccc1O`, the Potency entry was “inactive”.

For the molecule `COc1ccc(C(=O)CC(=O)c2ccc(C(C)(C)C)cc2)cc1`, the Potency result is “inactive and 67.4 nM (active)”.

As for `COC(=O)CCC(=O)OC`, the Potency result was “inactive”.

For `CCCCOCCOCCO`, the Potency result is “inactive”.

As for `C=CC(C)(CCC=C(C)C)OC(C)=O` (stereo not drawn), the Potency result was “inactive”.

In the case of `Cc1ccc(C)c(O)c1C`, the Potency result was “inactive”.

With `Nc1ccc(Cl)cc1Cl`, the Potency entry was “inactive”.

Turning to `CC(C)Oc1ccc2c(=O)c(-c3ccccc3)coc2c1`, the Potency entry was “inactive”.

Turning to `O=C(c1ccccc1)c1ccccc1O`, the “cytotoxicity increase” value is 3.42% (inactive).

Take `c1ccc2sc(SSN3CCOCC3)nc2c1`: the Potency is 54.8 µM (active) and 54.9 µM (active).

As to `O=C(c1ccc(OCCN2CCCCC2)cc1)c1c(-c2ccc(O)cc2)sc2cc(O)ccc12`, the Potency is 49 µM (active) and 54.9 µM (active).

Consider `O=[N+]([O-])c1ccc2c(c1)Cc1ccccc1-2`, for which the Potency entry was “inactive”.

Consider `CCCc1c(OCCCCc2nn[nH]n2)ccc(C(C)=O)c1O`, for which the Potency result was “inactive”.

For `Brc1cc(Oc2cc(Br)c(Br)c(Br)c2Br)c(Br)c(Br)c1Br`, the Potency entry is “inactive”.

As for `c1ccc2cc(Nc3ccc(Nc4ccc5ccccc5c4)cc3)ccc2c1`, the “cytotoxicity increase” value is -3.49% (inactive).

`CCOCCOCCO`: the Potency entry is “inactive”.

As for `CCCCOCCOCCOCCO`, the Potency entry was “inactive”.

With `Nc1ncn([C@@H]2O[C@H](CO)[C@@H](O)[C@H]2O)c(=O)n1`, the Potency entry is “inactive”.

Regarding `c1ccc2c(c1)c1cccc3ccc4cccc2c4c31`, the Potency result was “inactive”.

Consider `Nc1ncnc2nc[nH]c12`, for which the “cytotoxicity increase” value is 5.14% [at 35.3 µM] (inactive).

Regarding `CN(C)CCN(Cc1cccs1)c1ccccn1`, the Potency result was “inactive”.

In the case of `Nc1ccc(S(=O)(=O)Nc2cnc3ccccc3n2)cc1`, the Potency entry is “inactive”.

Regarding `CC1=CC2C3CC(C=C3C)C2C1` (stereo not drawn), the Potency result was “inactive and 24.5 µM (active)”.

Consider `CC(C)(C)NC(=O)[C@H]1CC[C@H]2[C@@H]3CC[C@H]4NC(=O)C=C[C@]4(C)[C@H]3CC[C@]12C`, for which the Potency result is “inactive”.

On to `C[C@]12CC[C@H]3[C@@H](CCC4=CC(=O)CC[C@@]43C)[C@@H]1CC[C@@H]2C(=O)CO`, for which the “cytotoxicity increase” value is -9.83% [at 35.3 µM] (inactive).

In the case of `CCCCC(CC)COP(=O)(OCC(CC)CCCC)OCC(CC)CCCC` (stereo not drawn), the Potency result is “inactive”.

Take `Nc1ccc(Nc2ccccc2)cc1`: the Potency result was “inactive”.

`CC(C)=CCC/C(C)=C\CO`: the Potency result is “inactive”.

Take `CCCCCCCCCC(=O)OC`: the Potency entry is “inactive”.

As for `S=C(NC1CCCCC1)NC1CCCCC1`, the Potency result is “inactive”.

Regarding `Clc1nc(Cl)c(Cl)c(Cl)c1Cl`, the “cytotoxicity increase” value was -1.26% (inactive).
